PubChem BioAssay (Tox21)
Results filed as inconclusive are left out. Activity calls are given as the source filed them. Unless noted, calls follow the shape of the dose curve; as a rule, active = well fitted curve in the direction sought with a large enough effect in the repeat runs; inconclusive = weak or mixed curves; inactive = no such curve, though single readings can be large; an effect the other way counts as inactive or inconclusive.

Key:
[1] = qHTS assay to identify small molecule antagonists of the thyroid receptor (TR) signaling pathway (AID 743065); also: nearly all actives have a fitted effect of over 55% in size; also: potency is read from the fitted curve at half-maximal effect
In short: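 GH3.TRE-Luc rat pituitary cells (two TREs driving luciferase) were dosed with compound, then stimulated with 1 nM T3 (final) for 23.5 h at 37 C. ONE-Glo luminescence was the read-out, with CellTiter-Fluor fluorescence as the cytotoxicity counter-screen.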

[2] = test system: thyroid hormone receptor (rat, GH3 cells); test: qHTS assay to identify small molecule agonists of the thyroid receptor (TR) signaling pathway (AID 743066; calls by dose curve)
[3] = biological target: Estrogen receptor (Homo sapiens) (UniProt P03372); test: qHTS assay to identify small molecule antagonists of the estrogen receptor alpha (ER-alpha) signaling pathway (AID 743069; active = well fitted curve in the direction sought with a large enough effect in the signal ratio in the repeat runs, not every such curve was filed as active; the % refers to the signal ratio)
Chain of Estrogen receptor (Homo sapiens) (P03372 whole entry, looked up): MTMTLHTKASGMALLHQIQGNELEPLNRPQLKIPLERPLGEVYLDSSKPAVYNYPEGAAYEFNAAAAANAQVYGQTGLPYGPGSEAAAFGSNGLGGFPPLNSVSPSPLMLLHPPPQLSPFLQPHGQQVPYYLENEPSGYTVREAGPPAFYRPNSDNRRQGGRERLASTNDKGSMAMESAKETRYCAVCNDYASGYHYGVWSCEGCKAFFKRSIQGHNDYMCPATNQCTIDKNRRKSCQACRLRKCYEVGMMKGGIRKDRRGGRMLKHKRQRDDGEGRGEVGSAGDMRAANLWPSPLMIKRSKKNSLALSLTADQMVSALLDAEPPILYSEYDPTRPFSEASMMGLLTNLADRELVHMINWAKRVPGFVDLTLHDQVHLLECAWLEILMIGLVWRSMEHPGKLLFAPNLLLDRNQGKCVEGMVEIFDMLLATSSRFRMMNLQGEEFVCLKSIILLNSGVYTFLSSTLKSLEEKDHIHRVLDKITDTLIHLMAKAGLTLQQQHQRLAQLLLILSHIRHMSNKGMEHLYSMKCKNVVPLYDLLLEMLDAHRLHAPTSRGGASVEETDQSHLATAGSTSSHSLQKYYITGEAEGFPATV
In short: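 Reporter cells (ER-alpha-bla, HEK293 background) are conditioned overnight in stripped-serum medium (2% charcoal-stripped FBS). Compound and 17beta-estradiol exposure runs 18 hr at 37C, 5% CO2.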

[4] = qHTS assay to identify small molecule antagonists of the estrogen receptor alpha (ER-alpha) signaling pathway - cell viability counter screen (AID 743074; calls by dose curve;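 also: HEK293 cells carrying ER-alpha-UAS-bla reporter stimulated with 17beta-estradiol; nearly all actives have a fitted effect of over 45% in size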; also: potency is read from the fitted curve at half-maximal effect)
[5] = biological target: Estrogen receptor (Homo sapiens) (UniProt P03372); test: qHTS assay to identify small molecule agonists of the estrogen receptor alpha (ER-alpha) signaling pathway (AID 743075; calls by dose curve;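 also: HEK293 GripTite cells with ER-alpha and UAS-driven beta-lactamase reporter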)
[6] = biological target: Estrogen receptor (Homo sapiens) (UniProt P03372); test: qHTS assay to identify small molecule agonists of the estrogen receptor alpha (ER-alpha) signaling pathway using the BG1 cell line (AID 743079); settings: BG1Luc4E2 cells, ERE-luciferase agonist, 22 h; activation: at 70.3 µM (top of the series); also: nearly all actives have a fitted effect of over 20% in size; also: potency is read from the fitted curve at half-maximal effect
[7] = qHTS assay to identify small molecule antagonists of the estrogen receptor alpha (ER-alpha) signaling pathway using the BG1 cell line (AID 743080; calls by dose curve;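 also: BG1 cells stimulated with 17beta-estradiol alongside compound; nearly all actives have a fitted effect of over 25% in size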)
In short: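 After 5 days in phenol-red-free 10% charcoal-stripped FBS medium, BG1-Luc-4E2 cells were seeded, left 24 h at 37 C, co-treated with compounds and 17beta-estradiol for 21.5 h, then assayed for viability and luciferase.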

[8] = qHTS assay to identify small molecule antagonists of the estrogen receptor alpha (ER-alpha) signaling pathway using the BG1 cell line - cell viability counter screen (AID 743081);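 also: compound given together with 17beta-estradiol as the ER stimulus; nearly all actives have a fitted effect of over 45% in size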; also: potency is read from the fitted curve at half-maximal effect
[9] = qHTS assay to identify aromatase inhibitors - cell viability counter screen (AID 743084);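 also: cells stimulated with testosterone during compound exposure; nearly all actives have a fitted effect of over 55% in size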; also: potency is read from the fitted curve at half-maximal effect
[10] = qHTS assay to identify small molecule that activate the aryl hydrocarbon receptor (AhR) signaling pathway - cell viability counter screen (AID 743086);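 also: HepG2 liver cells carrying the AhR DRE luciferase reporter; nearly all actives have a fitted effect of over 45% in size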
In short: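 HepG2-AhR-luc (HG2L7.5c1) cells, 4000/well, treated 24 h at 37 C with compound; viability measured as CellTiter-Fluor fluorescence after 30 min in the same wells as the luciferase read.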

[11] = biological target: Peroxisome proliferator-activated receptor gamma (Homo sapiens) (UniProt P37231); test: qHTS assay to identify small molecule agonists of the peroxisome proliferator-activated receptor gamma (PPARg) signaling pathway (AID 743094; active = well fitted activation curve with a large enough effect in the signal ratio in the repeat runs, not every such curve was filed as active; the % refers to the signal ratio)
Chain of Peroxisome proliferator-activated receptor gamma (Homo sapiens) (P37231 whole entry, looked up): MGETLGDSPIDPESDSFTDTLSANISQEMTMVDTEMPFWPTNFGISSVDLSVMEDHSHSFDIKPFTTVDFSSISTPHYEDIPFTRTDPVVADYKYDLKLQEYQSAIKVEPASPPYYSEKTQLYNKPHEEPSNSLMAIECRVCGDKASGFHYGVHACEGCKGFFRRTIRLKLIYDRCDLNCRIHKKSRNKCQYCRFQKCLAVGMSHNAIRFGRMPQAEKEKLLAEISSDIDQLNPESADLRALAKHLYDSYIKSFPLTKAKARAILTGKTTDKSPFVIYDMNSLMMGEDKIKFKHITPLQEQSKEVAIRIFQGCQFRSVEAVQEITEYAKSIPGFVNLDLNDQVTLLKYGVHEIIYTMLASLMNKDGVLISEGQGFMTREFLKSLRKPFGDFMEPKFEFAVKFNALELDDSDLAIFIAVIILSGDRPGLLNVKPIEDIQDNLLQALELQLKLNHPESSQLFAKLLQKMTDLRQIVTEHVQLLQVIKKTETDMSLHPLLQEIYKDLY
In short: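 Beta-lactamase FRET fluorescence was the read-out after a 1 h room-temperature substrate step, following 17 h compound treatment at 37C of HEK293H cells expressing a UAS-driven bla reporter responsive to PPARg.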

[12] = qHTS assay to identify small molecule phospholipidosis (PLD) inducers (AID 1259344; active = well fitted curve in the direction sought with a large enough effect; an effect the other way counts as inactive or inconclusive)
In short: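 Quantitative HTS in HepG2: compound plus LipidTOX Red dye for 24 h, paraformaldehyde fixation with Hoechst 33342, widefield high-content imaging; amiodarone as positive and DMSO as negative control.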

[13] = biological target: Nuclear receptor subfamily 1 group I member 2 (Rattus norvegicus) (UniProt Q9R1A7); test: Rat pregnane X receptor (rPXR) activation by small molecules, qHTS assay (AID 1346983); settings: rPXR luciferase reporter cells, One-Glo luminescence, 24 h; max activation: hits give high values; also: nearly all actives have a fitted effect of over 20% in size; also: potency is read from the fitted curve at half-maximal effect
Chain of Nuclear receptor subfamily 1 group I member 2 (Rattus norvegicus) (Q9R1A7 whole entry, looked up): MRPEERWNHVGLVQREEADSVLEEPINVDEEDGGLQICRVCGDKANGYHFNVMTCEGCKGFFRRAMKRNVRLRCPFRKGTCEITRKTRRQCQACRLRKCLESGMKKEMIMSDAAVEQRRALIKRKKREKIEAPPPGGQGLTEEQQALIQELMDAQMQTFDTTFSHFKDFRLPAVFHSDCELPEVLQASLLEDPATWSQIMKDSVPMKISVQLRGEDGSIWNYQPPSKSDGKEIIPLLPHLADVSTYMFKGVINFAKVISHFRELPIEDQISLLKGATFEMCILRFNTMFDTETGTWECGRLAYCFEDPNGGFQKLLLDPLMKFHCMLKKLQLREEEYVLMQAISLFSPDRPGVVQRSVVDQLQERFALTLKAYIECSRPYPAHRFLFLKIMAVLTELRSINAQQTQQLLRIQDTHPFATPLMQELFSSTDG
In short: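 Cell-based rPXR activation assay: rPXR cells, 2,000 per well, rested 5hr at 37 C, then exposed to compounds in DMSO for 24 hr at 37 C. Luciferase activity read by One-Glo luminescence after 30 min at room temperature.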

[14] = biological target: Nuclear receptor subfamily 1 group I member 2 (Homo sapiens) (UniProt O75469); test: CYP3A4 induction through human pregnane X receptor (PXR) by small molecules, qHTS assay (AID 1346984); also: nearly all actives have a fitted effect of over 40% in size
In short: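 Luminescence readout: luciferase signal after One-Glo (30 min, room temperature), following 3 h at 37C with 3uM final Luciferin-IPA P450 substrate. Cells were DPX-2 (HepG2, PXR/CYP3A4-luc co-transfected) dosed for 24 h.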

[15] = biological target: Nuclear receptor subfamily 1 group I member 2 (Homo sapiens) (UniProt O75469); test: Human pregnane X receptor (PXR) activation by small molecules, qHTS assay (AID 1346985); also: nearly all actives have a fitted effect of over 40% in size; also: potency is read from the fitted curve at half-maximal effect
In short: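 DPX-2 cells (HepG2 co-transfected with a PXR response element and a CYP3A4-promoter luciferase construct) were seeded at 2,000 per well, rested 5 hr at 37C, then exposed to DMSO-dissolved compounds for 24 hr. Activation was read as luciferase luminescence.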

Aromatase (Homo sapiens) = Aromatase (Homo sapiens) (UniProt P11511); test: qHTS assay to identify aromatase inhibitors (AID 743083); also: nearly all actives have a fitted effect of over 55% in size; also: potency is read from the fitted curve at half-maximal effect
Chain of Aromatase (Homo sapiens) (P11511 whole entry, looked up): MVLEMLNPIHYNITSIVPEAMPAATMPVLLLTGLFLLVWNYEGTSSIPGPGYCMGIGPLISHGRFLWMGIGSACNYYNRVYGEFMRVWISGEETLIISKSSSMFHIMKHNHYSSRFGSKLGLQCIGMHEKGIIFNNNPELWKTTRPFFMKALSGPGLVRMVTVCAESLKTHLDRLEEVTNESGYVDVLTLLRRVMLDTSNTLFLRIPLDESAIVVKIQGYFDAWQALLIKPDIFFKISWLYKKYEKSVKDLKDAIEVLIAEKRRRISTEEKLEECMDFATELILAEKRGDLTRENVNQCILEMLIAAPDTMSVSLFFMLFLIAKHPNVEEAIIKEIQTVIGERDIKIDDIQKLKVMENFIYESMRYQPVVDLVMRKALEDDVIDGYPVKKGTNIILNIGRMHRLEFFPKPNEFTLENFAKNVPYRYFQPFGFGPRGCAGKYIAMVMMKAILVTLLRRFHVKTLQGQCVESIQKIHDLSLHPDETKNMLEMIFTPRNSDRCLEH

[16] = biological target: Aryl hydrocarbon receptor (Homo sapiens) (UniProt P35869); test: qHTS assay to identify small molecule that activate the aryl hydrocarbon receptor (AhR) signaling pathway (AID 743085);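 also: HG2L7.5c1 human HepG2 liver cells with stably integrated DRE-driven firefly reporter; nearly all actives have a fitted effect of over 15% in size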
Chain of Aryl hydrocarbon receptor (Homo sapiens) (P35869 whole entry, looked up): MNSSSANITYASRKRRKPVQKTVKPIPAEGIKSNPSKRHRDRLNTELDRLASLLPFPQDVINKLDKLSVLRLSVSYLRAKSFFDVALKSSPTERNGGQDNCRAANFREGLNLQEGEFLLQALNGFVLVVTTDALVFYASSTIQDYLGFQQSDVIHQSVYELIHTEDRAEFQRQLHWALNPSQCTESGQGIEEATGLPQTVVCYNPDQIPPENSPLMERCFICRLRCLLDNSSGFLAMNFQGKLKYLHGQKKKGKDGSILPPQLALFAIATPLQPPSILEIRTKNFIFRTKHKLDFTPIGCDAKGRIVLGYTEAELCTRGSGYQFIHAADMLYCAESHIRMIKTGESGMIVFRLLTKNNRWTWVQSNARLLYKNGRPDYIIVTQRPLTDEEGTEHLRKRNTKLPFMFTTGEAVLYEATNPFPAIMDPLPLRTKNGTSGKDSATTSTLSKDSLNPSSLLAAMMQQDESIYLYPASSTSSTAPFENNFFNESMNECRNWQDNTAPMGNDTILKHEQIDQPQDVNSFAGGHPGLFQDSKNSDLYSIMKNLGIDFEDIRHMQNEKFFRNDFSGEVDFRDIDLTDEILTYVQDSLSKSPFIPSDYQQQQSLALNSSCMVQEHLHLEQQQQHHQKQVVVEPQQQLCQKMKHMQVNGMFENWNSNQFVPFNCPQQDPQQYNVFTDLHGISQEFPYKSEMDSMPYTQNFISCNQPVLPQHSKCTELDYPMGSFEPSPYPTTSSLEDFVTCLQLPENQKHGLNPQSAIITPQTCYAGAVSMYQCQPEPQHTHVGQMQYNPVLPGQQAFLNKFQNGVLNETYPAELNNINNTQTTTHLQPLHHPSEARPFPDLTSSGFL
In short: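 Reporter assay in engineered HepG2 line HG2L7.5c1, whose plasmid carries twenty dioxin responsive elements upstream of firefly luciferase. Treatment lasted 24 h at 37C; ONE-Glo luminescence gauged induction.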
% is scaled to controls: 0 for no effect and ±100 for the full control effect.

O=[N+]([O-])O[C@@H]1CO[C@H]2[C@@H]1OC[C@@H]2O
inactive: Potency [1] | Potency [2] | Potency [3] | Potency [4] | Potency [5] | Potency [6] | Potency [7] | Potency [8] | Potency [9] | Potency [10] | Potency [11] | Potency [12] | max activation [13] -3.54% | Potency [14] | Potency [15]

CC(O)CN(C)C (configuration not stated)
active: Potency [6] 11.9 µM
inactive: Potency [1] | Potency [2] | Potency [3] | Potency [4] | Potency [7] | Potency [8] | Potency (Aromatase (Homo sapiens)) | Potency [9] | Potency [10] | Potency [11] | Potency [12] | max activation [13] -0.0612% | Potency [14] | Potency [15]

O=P(O)(O)OC[C@H](O)CO
inactive: Potency [1] | Potency [2] | Potency [3] | Potency [4] | Potency [5] | Potency [6] | Potency [7] | Potency [8] | Potency (Aromatase (Homo sapiens)) | Potency [9] | Potency [16] | Potency [10] | Potency [11] | Potency [12] | max activation [13] -3.61% | Potency [14] | Potency [15]

CN1CCC(OC(=O)C(Oc2ccc(Cl)cc2)Oc2ccc(Cl)cc2)CC1
inactive: Potency [2] | Potency [3] | Potency [4] | Potency [5] | Potency [6] | Potency [7] | Potency [8] | Potency (Aromatase (Homo sapiens)) | Potency [9] | Potency [10] | Potency [11] | Potency [12] | max activation [13] -4.17% | Potency [14] | Potency [15]

Cc1cc2nc3c(=O)[nH]c(=O)nc-3n(C[C@H](O)[C@H](O)[C@H](O)COP(=O)(O)OP(=O)(O)OC[C@H]3O[C@@H](n4cnc5c(N)ncnc54)[C@H](O)[C@@H]3O)c2cc1C
active: Potency [4] 16.9 µM
inactive: Potency [1] | Potency [2] | Potency [5] | Potency [6] | Potency [7] | Potency (Aromatase (Homo sapiens)) | Potency [16] | Potency [12] | max activation [13] -0.0695% | Potency [14] | Potency [15]

COc1ccc(C[C@H](C)NC[C@@H](O)c2ccc(O)c(NC=O)c2)cc1
inactive: Potency [2] | Potency [3] | Potency [4] | Potency [5] | Potency [6] | Potency [7] | Potency [9] | Potency [10] | Potency [11] | Potency [12] | max activation [13] -1.02% | Potency [14] | Potency [15]

CC(=O)OCC(=O)[C@@]12OC3(CCCC3)O[C@@H]1C[C@H]1[C@@H]3CCC4=CC(=O)C=C[C@]4(C)[C@@]3(F)[C@@H](O)C[C@@]12C
inactive: Potency [1] | Potency [2] | Potency [3] | Potency [4] | Potency [5] | Potency (Aromatase (Homo sapiens)) | Potency [9] | Potency [16] | Potency [10] | Potency [11] | Potency [12] | Potency [14]
active: Potency [13] 25.1 µM | Potency [15] 14.1 µM

CCCCCCCCCCCCCCCC(=O)OCC(COC(=O)CCCCCCCCCCCCCCC)OC(=O)CCCCCCCCCCCCCCC
inactive: Potency [1] | Potency [2] | Potency [3] | Potency [4] | Potency [5] | Potency [7] | Potency [8] | Potency (Aromatase (Homo sapiens)) | Potency [9] | Potency [16] | Potency [10] | Potency [11] | Potency [12] | max activation [13] -0.974% | Potency [14] | Potency [15]

Cc1ccc(S(=O)(=O)NC(=O)N[C@@H](C)Cc2ccccc2)cc1
inactive: Potency [1] | Potency [2] | Potency [4] | Potency [8] | Potency (Aromatase (Homo sapiens)) | Potency [9] | Potency [16] | Potency [10] | Potency [11] | Potency [12] | max activation [13] 4.79% | Potency [14] | Potency [15]

CC(CCc1ccc(O)cc1)NCC(O)c1ccc(O)cc1 (configuration not stated)
inactive: Potency [1] | Potency [2] | Potency [4] | Potency [8] | Potency (Aromatase (Homo sapiens)) | Potency [16] | Potency [10] | Potency [11] | Potency [12] | max activation [13] -0.789% | Potency [14] | Potency [15]

C=Cc1c(C)c2cc3nc(cc4[nH]c(cc5nc(cc1[nH]2)C(C)=C5CCC(=O)OC)c(CCC(=O)O)c4C)[C@@]1(C)C3=CC=C(C(=O)OC)[C@H]1C(=O)OC
inactive: Potency [2] | Potency [4] | Potency [5] | Potency [6] | Potency [7] | Potency (Aromatase (Homo sapiens)) | Potency [10] | Potency [11] | Potency [12] | max activation [13] -3.53% | Potency [14] | Potency [15]

COC(=O)CC[C@H](N)C(=O)O
inactive: Potency [1] | Potency [2] | Potency [3] | Potency [4] | Potency [5] | Potency [6] | Potency [7] | Potency [8] | Potency (Aromatase (Homo sapiens)) | Potency [9] | Potency [10] | Potency [11] | Potency [12] | max activation [13] -5.81% | Potency [14] | Potency [15]

CCCCC/C=C\CCC(=O)N[C@H]1[C@H](Oc2c3cc4cc2Oc2ccc(cc2Cl)[C@@H](O[C@@H]2O[C@H](CO)[C@@H](O)[C@H](O)[C@H]2NC(C)=O)[C@@H]2NC(=O)[C@H](NC(=O)[C@@H]4NC(=O)[C@H]4NC(=O)[C@@H](Cc5ccc(c(Cl)c5)O3)NC(=O)[C@H](N)c3ccc(O)c(c3)Oc3cc(O)cc4c3)c3ccc(O)c(c3)-c3c(O[C@H]4O[C@H](CO)[C@@H](O)[C@H](O)[C@@H]4O)cc(O)cc3[C@@H](C(=O)O)NC2=O)O[C@H](CO)[C@@H](O)[C@@H]1O
inactive: Potency [2] | Potency [3] | Potency [4] | Potency [5] | Potency [6] | Potency [7] | Potency (Aromatase (Homo sapiens)) | Potency [9] | Potency [16] | Potency [10] | Potency [11] | Potency [12] | max activation [13] 0.769% | Potency [14] | Potency [15]

C/C1=C2N=C(/C=C3N=C(/C(C)=C4\[N-][C@@](C)([C@@H]5N=C1[C@](C)(CCC(=O)NCC(C)OP(=O)(O)O[C@H]1[C@@H](O)[C@@H](n6cnc7cc(C)c(C)cc76)O[C@@H]1CO)[C@H]5CC(N)=O)[C@@](C)(CC(N)=O)[C@@H]4CCC(N)=O)[C@@](C)(CC(N)=O)[C@@H]\3CCC(N)=O)C(C)(C)[C@@H]/2CCC(N)=O.CC(=O)O.[Co] (some centres not stated)
active: Potency [1] 11.9 µM | Potency [8] 33.5 µM | Potency (Aromatase (Homo sapiens)) 26.6 µM | Potency [9] 23.7 µM
inactive: Potency [2] | Potency [4] | Potency [16] | Potency [11] | Potency [12] | max activation [13] -15.5% | Potency [14] | Potency [15]
